LASV entry inh: blocks Lassa virus binding to or entry into cells | Lassa virus pseudotype entry inhibition, cell reporter | Potency, µM (top dose mostly 37.9 µM), for the others: top-dose activity change, negative = inhibition, usual class: inhibitors | 1.2% of 300,000 active | AID 540256; calls by dose curve; tested in HEK293 cells; also: nearly all actives have a fitted effect of over 50% in size
Marburg entry inh: inhibitors of Marburg virus binding or cell entry; Marburg virus pseudotyped entry inhibition, cell reporter; 1.8% of 300,000 active; Potency, µM (series often up to 37.8 µM), without a hit: at the top dose activity change, negative = inhibition, actives largely listed as inhibitors; AID 540276; calls by dose curve; tested in HEK293 cells
VACV Venus inh: vaccinia inhibition (Venus reporter); Vaccinia virus Venus reporter expression, fluorescence; Potency, µM (doses to about 36.5 µM), for the others: top-dose activity change, negative = inhibition, hits mostly inhibitors; 0.46% of 330,000 active; AID 720580; calls by dose curve; tested in A549 cells; also: nearly all actives have a fitted effect of over 30% in size
FMDV inh: blocks foot and mouth disease virus | FMDV antiviral cell-based qHTS | Potency, µM (doses to about 57.9 µM), for inactives: at the highest dose activity change, negative = inhibition, actives largely listed as inhibitors | 1.2% of 410,000 active; calls by dose curve; tested in HEK293T cells; also: read-out not given here; nearly all actives have a fitted effect of over 45% in size
VACV mCherry inh: inhibitors of vaccinia virus infection (mCherry reporter signal); Vaccinia virus mCherry reporter infection, fluorescence; Potency, µM (top dose mostly 36.5 µM), without a hit: top-dose activity change, negative = inhibition, usual class: inhibitors; AID 720579; 0.63% of 310,000 active; calls by dose curve; tested in A549 cells; also: nearly all actives have a fitted effect of over 35% in size
* = called active by the depositor; i = inactive; ? = inconclusive; . = no result given; [ ] = dose if it differs, or a comment. Hits are enriched below; roughly 3.2% of the tested compounds scored in any of these assays. % is scaled to controls: 0 for no effect and ±100 for the full control effect; potency is read from the fitted curve at half-maximal effect.

SMILES | LASV entry inh | Marburg entry inh | VACV Venus inh | FMDV inh | VACV mCherry inh
CN(C)c1ccc(/C=N/NC(=O)COc2ccccc2)cc1 | ? | -12%[46.1 µM] | -9% | 44% | -4%
Cc1cc(C(=O)N/N=C2\CC(=O)CC(C)(C)C2)c(C)n1-c1ccccc1 | 20% | 2.9µM* | . | 0% | .
Cc1nc2c(O)c3c(c(O)c2nc1C)C1C=CC3CC1 | ? | ? | -25% | 7.1µM* | -4%
CC(=O)OC[C@H]1O[C@@H](ON=C[C@@H](C)[C@H](OCc2ccccc2)C(C)C)[C@@H](OC(C)=O)[C@@H](OC(C)=O)[C@@H]1OC(C)=O | 23%[14.3 µM] | ? | . | . | .
Cc1cc2nc(/N=C(\N)NC(=O)C(C)C)nc(C)c2cc1C | ? | ? | 1µM* | -27% | ?
O=[N+]([O-])c1ccc2c(c1)C=CC2 | . | . | -10% | . | -13%
COC(=O)c1ccccc1-c1cc(C)cc2c1OC(CNC(=O)c1occc1C)C2 (configuration not stated) | . | . | -13% | 32% | -4%
CC(=O)OC1CCC23C(=O)OC45CCC(C6=CC(=O)OC6)C4(C)CCC2C5CCC3(O)C1 (configuration not stated) | . | . | 1.3µM* | 0% | 1.8µM*
CCOC(=O)c1sc(NNC(=O)c2ccc(C)cc2)nc1C | -27% | -12%[46.1 µM] | -5%[7.34 µM] | 26% | -23%[7.34 µM]
O=C(CN1CCN(C(=O)CNC(=O)c2ccc(-c3ccccc3)cc2)CC1)Nc1ccccc1Cl | . | . | ? | 28µM* | ?
Cc1nc2ccccn2c1C(=O)CSc1ccccc1Cl | -15% | ? | ? | 25µM* | .
CCC(C(=O)Nc1ccc(C(=O)OC)cc1)n1c(=O)c(-c2ccccc2NC(C)=O)nc2ccccc21 (configuration not stated) | 0%[46.1 µM] | -2%[46.1 µM] | -16% | -12% | i
CCN(CC)CCN(C(=O)CCS(=O)(=O)c1ccccc1)c1nc2c(C)cc(C)cc2s1 | ? | ? | ? | -4% | 14µM*
CCc1nnc(N2CCN(c3ncnc4c3oc3ccccc34)CC2)s1 | 4% | 0% | -6% | 22µM* | -12%
COc1cc2nc(N3CCCN(C)CC3)nc(Nc3ccncc3)c2cc1OC | . | . | ? | . | -10%
CN(NC(=O)c1ccc(Cl)cc1)c1nc(-c2ccccc2)nnc1C(F)(F)F | -16% | ? | -12% | 32µM* | -8%
Cc1nn(C)c(C)c1NC(=O)CCl | 11µM* | 3%[46.1 µM] | ? | -7% | ?
COCCN(Cc1ccccc1)C(=S)Nc1ccc(OC(F)F)cc1 | 16µM* | ? | 8% | 23% | -9%
O=C(/C=C/c1ccco1)Oc1cc(Br)cc(/C=N/NC(=O)c2ccccc2O)c1 | 11µM* | ? | ? | ? | 2.8µM*
CN(C1CCCCC1)S(=O)(=O)c1ccc(NC(=O)c2ccco2)cc1 | 11µM* | -6% | -14% | -7% | .
CCN1CCc2c(sc(NC(=O)CSc3ccccc3)c2-c2nc3ccccc3s2)C1 | -27%[46.1 µM] | . | -20%[7.34 µM] | -13% | -20%[7.34 µM]
COc1c([N+](=O)[O-])ccc(N)c1N | . | . | -18% | . | -25%
COc1ccc2c(c1)OC(C)CN(CCC(=O)NCC1OCCc3ccccc31)C2 (configuration not stated) | . | . | -7% | -5% | -15%
COc1ccc2c(c1)CCc1cnc(-n3ncc(C(=O)NCC(C)(C)CN(C)C)c3C)nc1-2 | . | . | -27% | 0% | ?
CS(=O)(=O)CCNCc1nc(-c2ccc3ncnc(Nc4ccc(F)c(Cl)c4)c3c2)cs1 | -15% | . | . | . | .
SMILES | LASV entry inh | Marburg entry inh | VACV Venus inh | FMDV inh | VACV mCherry inh
COc1ccccc1OCC(=O)Nc1ccc(S(=O)(=O)N(C)c2ccccc2)cc1 | . | . | . | -12% | .
O=C(NCc1ccccn1)c1nn(-c2ccccc2Cl)nc1CO | 27%[46.1 µM] | 0%[46.1 µM] | -6% | -11% | -7%
Cc1ccc(CNC(=O)C2CCCN(c3cnccn3)C2)cc1 (configuration not stated) | . | . | . | -3% | .
Cc1c(/C=N/Nc2nc3ccccc3[nH]2)c2ccccc2n1C | ? | ? | -28% | ? | i
CCCNC(=O)N1C2=NC(C(=O)OC)=C(C(=O)OC)[C@@H]3N(C)c4ccccc4[C@]23C[C@H]1C(=O)OC | . | 7%[14.2 µM] | . | . | .
O=C(N/N=C/c1ccc(F)cc1)c1sccc1OCc1ccc(F)cc1 | ? | 2.2µM* | ? | 9% | ?
C=CCc1ccccc1OCC(O)CNC(C)C (configuration not stated) | 2% | 18µM* | -11% | -21% | 0%

Bioassay records deposited in PubChem BioAssay by National Center for Advancing Translational Sciences (NCATS).
